# Calls of active or inactive are those of the source. Calls come from the whole dose curve; as a rule, active = well fitted inhibition curve with a large enough effect; inconclusive = small, poorly fitted or top-dose-only effect; inactive = flat fitted curve, though single readings scatter.
# Target: Phosphoglycerate kinase, glycosomal (Trypanosoma brucei brucei) (UniProt P07378)
# Test: qHTS Validation Assay to Find Inhibitors of Phosphoglycerate Kinase (AID 504547)
# Conditions: enzymatic PGK inhibition, coupled luminescence read-out; series mostly up to 57.5 µM
# From the text: NIH Molecular Libraries Probe Production Network [MLPCN]
# NIH Chemical Genomics Center [NCGC]
# PI Name: Malcolm Walkinshaw, University of Edinburgh
# Several species of the Trypanosomatidae family of parasitic protozoans cause a spectrum of diseases
# throughout the tropical and subtropical world. Sleeping sickness, caused by two subspecies of Trypanosoma brucei, is endemic to areas of sub-Saharan Africa, while Chagas disease, a manifestation of Trypanosoma cruzi infection, is prevalent throughout Central and South America. In addition, many species of Leishmania are responsible for a range of cutaneous and visceral diseases, causing ulcers, destructive lesions and kalaazar, a lethal infection of the viscera. Collectively, these organisms infect 30 million people worldwide (~500 million live in endemic areas), and account for ~130,000 deaths annually. Given their debilitating and prevalent nature, trypanosomatid parasites impose a heavy medical, economic and social burden on entire populations, primarily in the developing world. The problem is further exacerbated by the fact that existing treatments have progressed little in the past 50 years, and current drugs show high toxicity and poor efficacy.
# Blood-stream stages of T. brucei are entirely dependent on glycolysis as a source of ATP, and the tricarboxylic acid cycle and oxidative phosphorylation are both repressed. Glycolysis in axenically cultured T. cruzi, representing the intracellular pathogenic stage, is also essential for these parasites. […] Previous studies have shown that the glycolytic enzyme, phosphoglycerate kinase (PGK), is a viable target for drugs to kill these parasites.
# NCGC Assay Protocol Summary:
# Briefly, 3ul of substrate/PGK buffer (columns 1,2,5-48) are dispensed into Greiner white solid bottom 1536-well assay plates; columns 3-4 receive only TEA buffer as 0x PGK controls. Compounds are then transferred via Kalypsys pin tool equipped with 1536-pin array (10nl slotted pins, V&P Scientific, San Diego, CA). Following addition of compound, 1ul of GAPDH (100nM final concentration, all columns) is added to initiate the reaction (this upstream coupling enzyme is necessary for in-well production of PGK substrate, 1,3-bisphosphoglycerate (1,3-BPG), which is unstable and not commercially available). The plates are then incubated at room temperature for 60 minutes. Kinase-Glo Plus reagent is added (2ul) and plates incubated for 10 minutes, before being transferred to a ViewLux high-throughput CCD imager (PerkinElmer) wherein single end-point measurements of luminescence are acquired using a clear filter. All reagents are diluted in an assay buffer consisting of 100mM TEA (pH 7.6), 5mM MgCl2 and 0.01% Tween-20.
# Phosphoglycerate kinase, glycosomal (Trypanosoma brucei brucei), sequence (P07378 whole entry, looked up): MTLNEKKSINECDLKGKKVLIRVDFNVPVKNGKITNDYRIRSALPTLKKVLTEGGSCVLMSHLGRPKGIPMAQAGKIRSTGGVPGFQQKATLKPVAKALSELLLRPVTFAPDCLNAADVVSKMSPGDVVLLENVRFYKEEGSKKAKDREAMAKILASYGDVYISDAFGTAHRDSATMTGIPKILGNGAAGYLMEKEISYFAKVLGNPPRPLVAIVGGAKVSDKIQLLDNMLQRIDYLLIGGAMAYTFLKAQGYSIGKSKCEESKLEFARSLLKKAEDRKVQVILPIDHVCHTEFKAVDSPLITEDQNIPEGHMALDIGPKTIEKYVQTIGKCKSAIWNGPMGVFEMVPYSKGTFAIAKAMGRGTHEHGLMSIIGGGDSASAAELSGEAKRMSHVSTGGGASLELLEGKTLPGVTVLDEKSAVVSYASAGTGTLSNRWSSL
row,Compound,outcome
1,N=c1nc(N2CCCCC2)cc(N)n1O,inactive
2,NC(=O)c1cnccn1,inactive
3,CCCCNc1cc(C(=O)O)cc(S(N)(=O)=O)c1Oc1ccccc1,inactive
4,Cc1ccccc1C(OCCN(C)C)c1ccccc1 (stereo not given),inactive
5,Cc1cn[nH]c1,inactive
6,Nc1nc2ccc(OC(F)(F)F)cc2s1,inactive
7,Nc1ccc(S(=O)(=O)Nc2ccnn2-c2ccccc2)cc1,inactive
8,CC(C)C[C@H](NC(=O)[C@@H](O)[C@H](N)Cc1ccccc1)C(=O)O,inactive
9,CC(C)(C)NCC(O)c1ccc(O)c(CO)c1 (stereo not given),inactive
10,O=C(Nc1nc2ccccc2n1CCN1CCOCC1)c1cccc([N+](=O)[O-])c1,inactive
11,Cc1ccc(N(CC2=NCCN2)c2cccc(O)c2)cc1,inactive
12,Cc1oncc1C(=O)Nc1ccc(C(F)(F)F)cc1,inactive
13,Cc1[nH]c(=O)c(C#N)cc1-c1ccc2nccn2c1,inactive
14,C1COC(NC(C2CC2)C2CC2)=N1,inactive
15,CC(C)NCC(O)COc1ccc(COCCOC(C)C)cc1 (stereo not given),inactive
16,C[C@]12CCC(=O)C=C1CC[C@@H]1[C@@H]2[C@@H](O)C[C@@]2(C)[C@H]1CC[C@]2(O)C(=O)CO,inactive
17,OC(CN1CCC(Cc2ccc(F)cc2)CC1)c1ccc(Cl)cc1 (stereo not given),inactive
18,Clc1cccc(Cl)c1NC1=NCCN1,inactive
19,Cc1cccc(-c2[nH]c(C(C)(C)C)nc2-c2ccc3nccnc3c2)n1,inactive
20,c1ccc([C@H]2CN3CCSC3=N2)cc1,inactive

row,Compound,outcome
1,O=C1CCc2cc(OCCCCc3nnnn3C3CCCCC3)ccc2N1,inactive
2,NC(N)=NC(=O)c1nc(Cl)c(N)nc1N,inactive
3,CN1CCN(CCCN2c3ccccc3Sc3ccc(C(F)(F)F)cc32)CC1,inactive
4,CCC(C)N(C)C(=O)c1cc2ccccc2c(-c2ccccc2Cl)n1 (stereo not given),inactive
5,O=C(O)COCCN1CCN(C(c2ccccc2)c2ccc(Cl)cc2)CC1 (stereo not given),inactive
6,Cc1cnc(NC(=O)C2=C(O)c3ccccc3S(=O)(=O)N2C)s1,inactive
7,CCOC(=O)C1=C[C@]2(CC)CCCN3CCc4c(n1c1ccccc41)[C@@H]32,inactive
8,CCn1cc(C(=O)O)c(=O)c2cc(F)c(N3CCNC(C)C3)c(F)c21 (stereo not given),inactive
9,NNCCc1ccccc1,inactive
10,CCOC(=O)N1CCC(=C2c3ccc(Cl)cc3CCc3cccnc32)CC1,inactive
11,NCCc1ccc(O)c(O)c1,inactive
12,Cc1[nH]c(=O)c(C#N)cc1-c1ccncc1,inactive
13,N[C@@H]1CONC1=O,inactive
14,OC(CCN1CCCCC1)(c1ccccc1)C1CC2C=CC1C2 (stereo not given),inactive
15,O=C1CCC(N2C(=O)c3ccccc3C2=O)C(=O)N1 (stereo not given),inactive
16,CC(=O)Oc1ccccc1C(=O)O,inactive
17,O=c1n(CCCN2CCN(c3cccc(Cl)c3)CC2)nc2ccccn12,inactive
18,O=c1[nH]cnc2[nH]ncc12,inactive
19,CNC[C@H](O)c1cccc(O)c1,inactive
20,Nc1nc2c(ncn2COCCO)c(=O)[nH]1,inactive
